Experimental data as given in PubChem BioAssay (NCI).
Compounds without any hit were thinned out: in the full panel of roughly 83,000, 20% have a hit.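 A percent growth of 40 corresponds to 60% growth inhibition; 0 means no net growth; -100 means all cells died. Active threshold: below 10.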 Unmarked numbers belong to inactive results. Calls of active or inactive are those of the source.

What was measured:
Assay in all cases: NCI-60 one-dose screen, 48 h (100 = growth as untreated, 0 = no growth, -100 = all killed)
Settings in all cases: 10 µM
[1] = system: SR leukemia
[2] = system: RPMI-8226 leukemia
[3] = system: OVCAR-8 ovarian
[4] = system: SK-OV-3 ovarian
[5] = system: OVCAR-3 ovarian
[6] = system: HS 578T breast
[7] = system: NCI/ADR-RES ovarian
[8] = system: BT-549 breast
[9] = system: MDA-MB-435 melanoma
[10] = system: SW-620 colon
[11] = system: MCF7 breast
[12] = system: HCT-116 colon
[13] = system: HCC-2998 colon
[14] = system: KM12 colon
[15] = system: OVCAR-4 ovarian
[16] = system: T-47D breast
[17] = system: OVCAR-5 ovarian
[18] = system: IGROV1 ovarian

Compound | growth [1] | growth [2] | growth [3] | growth [4] [%] | growth [5] | growth [6] | growth [7] | growth [8] | growth [9] | growth [10] | growth [11] | growth [12] | growth [13] | growth [14] | growth [15] | growth [16] | growth [17] [%] | growth [18] [%]
Clc1ccc(Cc2ccncc2)cc1 | 97.6% | 109% | 99% | 113 | 110% | 105% | 108% | 99.9% | 112% | 105% | 97.5% | 101% | 95.6% | 102% |  |  |  | 
CCn1cc(C(=O)O)c(=O)c2cc(F)c(N3CCNCC3)cc21 | 100% | 104% | 97% | 113 | 114% | 111% | 110% | 110% | 107% | 103% | 107% | 115% | 110% | 103% | 111% | 124% |  | 
Nc1ccn(Cc2nnc(CCC(=O)c3nc4ccccc4[nH]3)o2)c(=O)n1 | 14.9% | 73.1% | 88.5% | 98.7 | 102% | 81.3% | 86.1% | 74.5% | 91.9% | 83.5% | 35.7% | 63.8% | 79.8% | 84.4% |  | 71.6% | 98 | 
CCn1c2ccc(O)cc2c2c(C)c3c[n+](C)ccc3c(C)c21 | 21.2% |  | 32.4% | 71.2 | 37.8% | -0.0943% (active) | 81% | -13% (active) | 64.9% | 41.3% | 16.7% | 33.9% | 35.1% | 21.5% | 52% | -6.62% (active) | 88.7 | 53.8
Cc1c(Cl)cccc1NC(=O)CCCl | 84.1% | 90.6% | 94.2% |  | 102% | 104% | 105% | 99.7% | 105% | 106% | 102% | 89.4% | 99.1% | 100% | 111% | 92.3% | 106 | 
Cc1c[nH]c(=O)n(Cc2nnc(CCC(=O)c3nc4ccccc4[nH]3)o2)c1=O | 4.57% (active) | 17.2% | 21% |  | -14.8% (active) | 10.2% | 90.7% | 18.9% | -45.8% (active) | 28.9% | 9.44% (active) | 6.25% (active) | -27.9% (active) | 4.98% (active) |  | 34.3% | 13.8 | 47.8
CC(C)C1=C(O)C2=C(C(=O)C1=O)[C@@]1(C)CCCC(C)(C)[C@@H]1CC2 | 48% | 55.2% | 70% | 95.5 | 61% | 85% |  | 106% | 75.4% | 55.4% | 66.4% | 58% | 53.8% | 52% |  | 67.7% | 108 | 
CCOC(=O)C1C(C(=O)OCC)C2C(=O)C3C(C(=O)OCC)C(C(=O)OCC)C3C(=O)C12 (stereo unspecified) | 117% | 101% | 104% | 109 | 114% | 108% | 56% | 109% | 105% | 111% | 99.8% | 104% | 107% | 109% |  | 100% | 108 | 118
COc1cc(N)c2ncccc2c1SC | 90.4% | 100% | 98.4% |  | 105% | 92.5% | 99.1% | 102% | 110% | 104% | 104% | 99.3% | 102% | 102% | 105% | 93.1% | 101 | 
Oc1ccc(-c2[nH]c3ccccc3c2-c2nc3ccccc3o2)cc1 | 14.8% | 86.6% | 91.9% | 72.9 | 74.1% | 81.4% | 32.5% | 64.7% | 0.478% (active) | 40.9% | 24.1% | 23.7% | 58.5% | 21% |  | 40% | 80.6 | 52.6
COc1ccc2c(c1)CC=C1[C@@H]2CC[C@]2(C)C(=O)/C(=N/O)C[C@@H]12 | 74.6% | 83.8% | 102% | 116 | 106% | 90.3% | 90.3% | 88.8% | 90.5% | 78.4% |  | 61.9% | 79.7% | 92.6% |  | 90.2% | 86.1 | 
Nc1cc(Br)c(-c2nn3c(CCC(=O)c4nc5ccccc5[nH]4)nnc3s2)c(Br)c1 | 88.1% | 85.1% | 96.5% | 113 | 105% | 90% | 97.3% | 105% | 90.5% | 112% | 87.5% | 77.9% | 104% | 96.4% |  | 88% | 122 | 101
O=C(COc1cccc(/C=C2\CSc3ccccc3C2=O)c1)c1ccc(Cl)cc1 | -60.7% (active) | -64.5% (active) | -4.69% (active) |  | 57.5% | -25.5% (active) | 7.16% (active) | -77.5% (active) | -14.8% (active) | -100% (active) | -89.2% (active) | -57.8% (active) |  | -80.3% (active) | 80.9% | 57.8% | 19.5 | 
OC(CCN1CCCC1)(c1ccccc1)C1CCCCC1 (stereo unspecified) | 123% | 114% | 104% | 120 | 105% | 103% | 105% | 106% | 101% | 105% | 101% | 104% | 105% | 101% | 104% | 102% |  | 
CN1CCN(CCCn2c(=O)c3sc4ncccc4c3n3nnc(-c4ccccc4)c23)CC1 | -38% (active) | -2.66% (active) | 16.9% |  | -47.4% (active) | -12.2% (active) | 33.1% | 50.1% | -75.8% (active) | -65.5% (active) | 5.32% (active) | -59.2% (active) | -5.79% (active) | 16.4% | -29% (active) | -75.4% (active) | 59.3 | 
COc1cc2c3c(n([C@H]4CCOC4)c(=O)c2cc1OC)-c1cc2c(cc1C3=O)OCO2 | 13.6% |  | 35.2% | 24.6 | 46.9% | 107% | 27.5% | 48.2% | 59.3% | 46.2% | 14.2% | 31% | 70.5% | 57.1% | 70.9% | 11.8% | 71.6 | 62
Clc1ccc(C2=NN=C3C(Cc4ccccc4)=Nc4ccccc4N3C2)cc1 | 25.4% | 49.4% | 75.5% | 112 | 65.8% | 90.1% | 74.4% | 88.8% | 73% | 91.8% | 88.7% | 53.1% | 68.5% | 63.6% |  | 95% | 90 | 83.8
CCOC(=O)/C(=C(\C)N)C1CC(=O)NC1=O (stereo unspecified) | 102% | 101% | 99.7% | 107 | 109% | 97.5% | 92.8% | 87.3% | 100% | 96.8% | 91% | 107% | 103% | 121% |  | 110% | 102 | 118
CC(=O)Nc1ccc(CC[C@H]2CCC/C=C/[C@@H]3C[C@H](O)C[C@H]3[C@H](O)/C=C/C(=O)O2)cc1 | 3.92% (active) |  | 0.483% (active) | 29.8 | 6.39% (active) | 34.9% | 18.7% | 27.5% | 14.7% | 0.331% (active) | -14.8% (active) | -67.9% (active) | 2.85% (active) |  | 18.4% | 7.42% (active) | 23 | 20.3
